In publication PMC5540273 (PLoS ONE, 2017):
Read-outs that look alike come from different tables or passages of the source.

What was measured:
FGFR1 = settings: concentration: 1 μM, replicates: in singlicate; n = 1
FGFR2 = settings: concentration: 1 μM, replicates: in singlicate; n = 1
FGFR3 = settings: concentration: 1 μM, replicates: in singlicate; n = 1
FGFR4 = settings: concentration: 1 μM, replicates: in singlicate; n = 1
FGR = settings: concentration: 1 μM, replicates: in singlicate; n = 1
FLT1 = settings: concentration: 1 μM, replicates: in singlicate; n = 1
FLT3-autoinhibited = settings: concentration: 1 μM, replicates: in singlicate; n = 1
FLT3 = settings: concentration: 1 μM, replicates: in singlicate; n = 1
FLT4 = settings: concentration: 1 μM, replicates: in singlicate; n = 1
FRK = settings: concentration: 1 μM, replicates: in singlicate; n = 1
FYN = settings: concentration: 1 μM, replicates: in singlicate; n = 1
GAK = settings: concentration: 1 μM, replicates: in singlicate; n = 1
GCN2(Kin.Dom.2,S808G) = system: T1, GCN2(Kin.Dom.2,S808G); settings: concentration: 1 μM, replicates: in singlicate; n = 1
T1 construct: gene EIF2AK4

GRK1 = settings: concentration: 1 μM, replicates: in singlicate; n = 1
GRK2 = system: T2, GRK2; settings: concentration: 1 μM, replicates: in singlicate; n = 1
T2 construct: gene ADRBK1

GRK3 = system: T3, GRK3; settings: concentration: 1 μM, replicates: in singlicate; n = 1
T3 construct: gene ADRBK2

GRK4 = settings: concentration: 1 μM, replicates: in singlicate; n = 1
GRK7 = settings: concentration: 1 μM, replicates: in singlicate; n = 1
GSK3A = settings: n = 1
GSK3B = settings: n = 1
[1] = concentration: 1 μM, replicates: in singlicate
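Note: KINOMEscan kinase panel screen.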

Structure (SMILES): CCn1c(-c2nonc2N)nc2c(C#CC(C)(C)O)nc(OC[C@H](N)c3ccccc3)cc21 [GSK943949]
- %Inh (FGFR1): 11%
- %Inh (FGFR2): 4%
- %Inh (FGFR3): 0%
- %Inh (FGFR4): 0%
- %Inh (FGR): 0%
- %Inh (FLT1): 1%
- %Inh (FLT3-autoinhibited): 0%
- %Inh (FLT3): 3%
- %Inh (FLT4): 20%
- %Inh (FRK): 0%
- %Inh (FYN): 0%
- %Inh (GAK): 0%
- %Inh (GCN2(Kin.Dom.2,S808G)): 19%
- %Inh (GRK1): 14%
- %Inh (GRK2): 11%
- %Inh (GRK3): 0%
- %Inh (GRK4): 3%
- %Inh (GRK7): 30%
- %Inh (GSK3A; [1]): 66%
- %Inh (GSK3B; [1]): 59%

Structure (SMILES): CN(c1ccc(NC(=O)Nc2cc(C(F)(F)F)ccc2F)cc1)c1ccnc(Nc2ccc(S(N)(=O)=O)cc2)n1 [GW809893]
- %Inh (FGFR1): 76%
- %Inh (FGFR2): 70%
- %Inh (FGFR3): 22%
- %Inh (FGFR4): 14%
- %Inh (FGR): 94.7%
- %Inh (FLT1): 98.3%
- %Inh (FLT3-autoinhibited): 82%
- %Inh (FLT3): 98.6%
- %Inh (FLT4): 99.8%
- %Inh (FRK): 99%
- %Inh (FYN): 83%
- %Inh (GAK): 0%
- %Inh (GCN2(Kin.Dom.2,S808G)): 0%
- %Inh (GRK1): 17%
- %Inh (GRK2): 13%
- %Inh (GRK3): 0%
- %Inh (GRK4): 25%
- %Inh (GRK7): 6%
- %Inh (GSK3A; [1]): 68%
- %Inh (GSK3B; [1]): 12%

Structure (SMILES): Cc1ccc(C(=O)N2CC[C@@H](O)C2)cc1-n1c(C)cc(OCc2ccc(F)cc2F)c(Br)c1=O
- %Inh (FGFR1): 80%
- %Inh (FGFR2): 66%
- %Inh (FGFR3): 21%
- %Inh (FGFR4): 0%
- %Inh (FGR): 0%
- %Inh (FLT1): 46%
- %Inh (FLT3-autoinhibited): 0%
- %Inh (FLT3): 14%
- %Inh (FLT4): 0%
- %Inh (FRK): 14%
- %Inh (FYN): 21%
- %Inh (GAK): 0%
- %Inh (GCN2(Kin.Dom.2,S808G)): 0%
- %Inh (GRK1): 16%
- %Inh (GRK2): 0%
- %Inh (GRK3): 0%
- %Inh (GRK4): 0%
- %Inh (GRK7): 0%
- %Inh (GSK3A; [1]): 0%
- %Inh (GSK3B; [1]): 0%

Structure (SMILES): Cl.NC(=O)c1cccc(Nc2nccc(Nc3ccc(Oc4c(Cl)cccc4Cl)c(Cl)c3)n2)c1 [GW659009]
- %Inh (FGFR1): 0%
- %Inh (FGFR2): 0%
- %Inh (FGFR3): 0%
- %Inh (FGFR4): 0%
- %Inh (FGR): 31%
- %Inh (FLT1): 0%
- %Inh (FLT3-autoinhibited): 12%
- %Inh (FLT3): 33%
- %Inh (FLT4): 0%
- %Inh (FRK): 7%
- %Inh (FYN): 66%
- %Inh (GAK): 59%
- %Inh (GCN2(Kin.Dom.2,S808G)): 0%
- %Inh (GRK1): 0%
- %Inh (GRK2): 0%
- %Inh (GRK3): 39%
- %Inh (GRK4): 4%
- %Inh (GRK7): 0%
- %Inh (GSK3A; [1]): 0%
- %Inh (GSK3B; [1]): 0%

Structure (SMILES): CNC(=O)c1ccccc1Nc1nc(Nc2ccc(N3CCOCC3)cc2)ncc1Cl.Cl [GSK1576028]
- %Inh (FGFR1): 99.7%
- %Inh (FGFR2): 97.2%
- %Inh (FGFR3): 99%
- %Inh (FGFR4): 92.3%
- %Inh (FGR): 98.1%
- %Inh (FLT1): 89%
- %Inh (FLT3-autoinhibited): 96.2%
- %Inh (FLT3): 99.3%
- %Inh (FLT4): 99.9%
- %Inh (FRK): 86%
- %Inh (FYN): 98.3%
- %Inh (GAK): 96.9%
- %Inh (GCN2(Kin.Dom.2,S808G)): 100%
- %Inh (GRK1): 15%
- %Inh (GRK2): 13%
- %Inh (GRK3): 0%
- %Inh (GRK4): 84%
- %Inh (GRK7): 3%
- %Inh (GSK3A; [1]): 76%
- %Inh (GSK3B; [1]): 72%

Structure (SMILES): COc1cc(Nc2nccc(-c3c(-c4cccc(NC(=O)c5c(F)cccc5F)c4)nn4ncccc34)n2)cc(OC)c1OC [GSK327238]
- %Inh (FGFR1): 66%
- %Inh (FGFR2): 61%
- %Inh (FGFR3): 31%
- %Inh (FGFR4): 9%
- %Inh (FGR): 99.1%
- %Inh (FLT1): 99.2%
- %Inh (FLT3-autoinhibited): 0%
- %Inh (FLT3): 96.1%
- %Inh (FLT4): 99.8%
- %Inh (FRK): 96.9%
- %Inh (FYN): 97.5%
- %Inh (GAK): 31%
- %Inh (GCN2(Kin.Dom.2,S808G)): 69%
- %Inh (GRK1): 0%
- %Inh (GRK2): 0%
- %Inh (GRK3): 0%
- %Inh (GRK4): 0%
- %Inh (GRK7): 0%
- %Inh (GSK3A; [1]): 11%
- %Inh (GSK3B; [1]): 7%

Structure (SMILES): CCn1c(-c2nonc2N)nc2c(C#CC(C)(C)O)ncc(OCCCCN)c21.O=C(O)C(F)(F)F.O=C(O)C(F)(F)F [GSK507274]
- %Inh (FGFR1): 0%
- %Inh (FGFR2): 60%
- %Inh (FGFR3): 5%
- %Inh (FGFR4): 9%
- %Inh (FGR): 33%
- %Inh (FLT1): 23%
- %Inh (FLT3-autoinhibited): 0%
- %Inh (FLT3): 0%
- %Inh (FLT4): 15%
- %Inh (FRK): 26%
- %Inh (FYN): 0%
- %Inh (GAK): 41%
- %Inh (GCN2(Kin.Dom.2,S808G)): 13%
- %Inh (GRK1): 65%
- %Inh (GRK2): 0%
- %Inh (GRK3): 44%
- %Inh (GRK4): 21%
- %Inh (GRK7): 75%
- %Inh (GSK3A; 1 µM): 78%
- %Inh (GSK3B; 1 µM): 100%

Structure (SMILES): COc1cc(Nc2nccc(N3CCC(NC(=O)Nc4cccc(C(C)=O)c4)C3)n2)cc(OC)c1OC (stereo not drawn) [GSK1379753]
- %Inh (FGFR1): 3%
- %Inh (FGFR2): 0%
- %Inh (FGFR3): 9%
- %Inh (FGFR4): 14%
- %Inh (FGR): 14%
- %Inh (FLT1): 19%
- %Inh (FLT3-autoinhibited): 0%
- %Inh (FLT3): 63%
- %Inh (FLT4): 6%
- %Inh (FRK): 0%
- %Inh (FYN): 40%
- %Inh (GAK): 34%
- %Inh (GCN2(Kin.Dom.2,S808G)): 0%
- %Inh (GRK1): 2%
- %Inh (GRK2): 0%
- %Inh (GRK3): 16%
- %Inh (GRK4): 0%
- %Inh (GRK7): 0%
- %Inh (GSK3A; [1]): 0%
- %Inh (GSK3B; [1]): 1%

Structure (SMILES): COc1cc(Nc2nccc(N3CCC(NC(=O)c4cc5ccccc5s4)C3)n2)cc(OC)c1OC (stereo not drawn) [GSK1379760]
- %Inh (FGFR1): 0%
- %Inh (FGFR2): 0%
- %Inh (FGFR3): 18%
- %Inh (FGFR4): 0%
- %Inh (FGR): 23%
- %Inh (FLT1): 36%
- %Inh (FLT3-autoinhibited): 3%
- %Inh (FLT3): 33%
- %Inh (FLT4): 26%
- %Inh (FRK): 9%
- %Inh (FYN): 8%
- %Inh (GAK): 27%
- %Inh (GCN2(Kin.Dom.2,S808G)): 4%
- %Inh (GRK1): 0%
- %Inh (GRK2): 0%
- %Inh (GRK3): 17%
- %Inh (GRK4): 19%
- %Inh (GRK7): 0%
- %Inh (GSK3A; [1]): 0%
- %Inh (GSK3B; [1]): 4%
